Assay results published in ChEMBL document CHEMBL3988442, “University of Dundee, Small-Polar-MMV Screening Library” (2021).

target: T1, Aspartate--tRNA(Asp/Asn) ligase (Mycobacterium tuberculosis (strain ATCC 25618 / H37Rv)) (UniProt P9WFW3); assay: Assay for Asp RNA synthetase-1 from Mycobacterium tuberculosis; type: functional; set-up: scale not given: in the data most compounds retested in dose-response had high values; details: 30 µM
T1 sequence (whole entry): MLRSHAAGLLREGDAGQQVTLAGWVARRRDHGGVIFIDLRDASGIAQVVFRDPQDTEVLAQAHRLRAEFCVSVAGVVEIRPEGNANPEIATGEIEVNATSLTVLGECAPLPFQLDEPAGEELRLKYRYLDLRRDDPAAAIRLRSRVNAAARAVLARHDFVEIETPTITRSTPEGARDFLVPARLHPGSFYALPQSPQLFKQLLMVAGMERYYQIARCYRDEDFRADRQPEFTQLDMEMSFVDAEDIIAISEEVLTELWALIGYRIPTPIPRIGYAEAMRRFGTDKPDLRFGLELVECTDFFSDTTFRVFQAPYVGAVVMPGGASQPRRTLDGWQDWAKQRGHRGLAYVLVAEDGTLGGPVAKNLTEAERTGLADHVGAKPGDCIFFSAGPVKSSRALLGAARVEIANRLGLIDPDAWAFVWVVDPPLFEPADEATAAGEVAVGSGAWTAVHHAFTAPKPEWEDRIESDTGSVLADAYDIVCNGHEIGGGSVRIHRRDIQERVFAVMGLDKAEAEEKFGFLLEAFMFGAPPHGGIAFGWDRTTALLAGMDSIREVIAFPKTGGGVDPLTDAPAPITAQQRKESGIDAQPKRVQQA

Row | SMILES | Percent Effect [%]
1 | CC1CCN(CCNC(=O)c2cncnc2C(C)C)CC1 | -2.54
2 | Cc1ccccc1OCCC(=O)OC(C)C(=O)Nc1sccc1C(N)=O (stereo not given) | -2.83
3 | Cc1cccc(-c2ccc3nc(C4CCN(CC5CC5)CC4)nn3c2)c1 | -1.89
4 | CCCNC(=O)Nc1cc2c(cc1SC)OCCO2 | -0.324
5 | Cc1nn(-c2ccccc2)nc1C(=O)N1CCCC1c1cnn(C)c1 (stereo not given) | 2.1
6 | CCN(CC)S(=O)(=O)N1CCCC(c2cccc(C(=O)O)c2)C1 (stereo not given) | -1.97
7 | O=C(NCCOc1cccc(Cl)c1)C1CC(=O)N(CC2CC2)C1 (stereo not given) | 0
8 | CCCc1n[nH]c(C2CN(C(=O)c3cc(F)ccc3OC)CCO2)n1 (stereo not given) | 0
9 | CCn1ccnc1CN1CCN(C(C)C(=O)N2CCC(C)CC2)CC1 (stereo not given) | -3.5
10 | Cc1cccc(C(=O)N2CCC(Cc3cnc4[nH]ccc4c3)CC2)n1 | 4.87
11 | COc1cccc2cc(CNCc3ccnc(N4CCOCC4)c3)oc12 | -2.91
12 | Clc1ccccc1-c1nc(CNC2CCc3ncnn3C2)cs1 (stereo not given) | -0.745
13 | CNC(=O)C1(CCCc2cccnc2)CCCCN1 (stereo not given) | 0.849
14 | O=C(NCC1CC1)N1CCN(Cc2ccc3c(c2)OCCO3)CC1 | 0.365
15 | CC(C)c1noc(CCCC(=O)N2CCN(Cc3ccncc3)CC2)n1 | 3.6
16 | Cc1noc([C@H]2C[C@H]3OCC[C@H]3N(S(=O)(=O)C3CC3)C2)n1 | 0.456
17 | CNc1cc(C)nc(C2CN(Cc3cc[nH]n3)CCO2)c1 (stereo not given) | -0.432
18 | COCCNC(=O)CN1CCN(c2nc(C)cs2)C(C)C1 (stereo not given) | -0.728
19 | COc1cc(C)nc(N2CCN(C(=O)c3ccc[nH]3)CC2)n1 | 1.55
20 | O=C(c1cscn1)N1CCC[C@]2(C[C@H](OCC3CC3)CO2)C1 | 3.34
